# Source: PubChem BioAssay (National Center for Advancing Translational Sciences (NCATS))
# The list is not random: actives were taken first. Their share in the collection is about 2.2%.
# aSyn yeast inh = qHTS of alpha-syn Inhibitors; Yeast expressing alpha-synuclein, growth rescue, BacTiter-Glo, 24 h; Potency, µM (doses to about 46.1 µM), without a hit: at the top dose growth rescue (activation), hits mostly activators; actives 0.14% (n = 370,000); AID 652106, 2013; also: % of control where 0% means no effect; nearly all actives have a fitted effect of over 65% in size
#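 Screening used galactose-induced yeast with toxic alpha-synuclein levels, exposed to compound for 24 hr at 30 deg C. Cell growth, read with BacTiter-Glo luminescence, gave the measured signal.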
# Mito fusion yeast = qHTS Assay for Small Molecule Inhibitors of Mitochondrial Division or Activators of Mitochondrial Fusion. S. cerevisiae fusion-defective mutant growth rescue, CellTiterGlo 48 h. Potency, µM (series often up to 46.1 µM), inactives show at the top dose growth rescue (activation), actives largely listed as activators. actives 0.23% (n = 320,000); also: % of control where 0% means no effect; nearly all actives have a fitted effect of over 45% in size
#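 Temperature-sensitive fusion-defective S. cerevisiae (e.g. fzo1-1, mgm1-5) were grown with compound in YPEG medium (3% ethanol, 3% glycerol) for 48 hours at 37C. Growth rescue was measured as viability by CellTiterGlo luminescence after 10 minutes at ambient.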
# FUS yeast rescue = qHTS for Suppressors of FUS Proteinopathy: Primary screen using FUS-linked yeast assay; S. cerevisiae FUS-expressing, growth rescue, OD600, 24 h; Potency, µM (top dose mostly 76.6 µM), usual class: activators; actives 0.24% (n = 390,000); AID 1347120, 2019;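 also: plate controls were DMSO vehicle for no effect and reference control for full effect; nearly all actives have a fitted effect of over 55% in size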
#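 Read-out: OD at 600 nm after 24hr at 30C, reporting rescue of FUS-induced yeast toxicity. Cells at OD 0.005 in galactose (2%) minimal medium; compounds tested in a dilution series; CP55940 titration from 92uM final as control.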
# TDP43 rescue = qHTS of TDP-43 Inhibitors; TDP-43 expressing yeast growth rescue, BacTiter-Glo, 24 h; Potency, µM (doses to about 46.1 µM), for inactives: top-dose growth rescue (activation), actives largely listed as activators; actives 1.8% (n = 410,000); AID 652104, 2013; also: % of control where 0% means no effect; nearly all actives have a fitted effect of over 50% in size
#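 Readout is BacTiter-Glo luminescence of cell growth, so inhibitors register as activators. TDP-43-expressing yeast at OD600=0.02 in galactose medium, after raffinose pregrowth to mid-log, were incubated with compound for 24 hr at 30 deg C.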
# Abeta yeast res = qHTS for compounds that reverse cellular toxicity of Amyloid beta (A-beta) peptide in yeast: Primary Screen | Potency, µM (top dose mostly 46.1 µM), most hits filed as activators | actives 0.063% (n = 410,000) | yeast expressing A-beta42, growth rescue, OD600, 48 h; response scale: 0% DMSO, 100% iron-clioquinol control; also: nearly all actives have a fitted effect of over 55% in size
#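 Yeast growth medium received pinned compounds, then yeast cells expressing toxic A-beta were added; plates incubated at 30 C for 48 hr. Growth read as absorbance at 600 nm, normalized to DMSO and equimolar FeCl3 plus clioquinol controls.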
# Numbers without * were called inactive; i = inactive; ? = inconclusive; . = not tested or not shown. Calls follow the shape of the dose curve; as a rule, active = well fitted curve in the direction sought with a large enough effect; inconclusive = small, poorly fitted or top-dose-only effect, or another doubt; inactive = no such curve, though single readings can be large; an effect the other way counts as inactive or inconclusive. Potency is read from the fitted curve at half-maximal effect.
SMILES,aSyn yeast inh,Mito fusion yeast,FUS yeast rescue,TDP43 rescue,Abeta yeast res
COc1c(S(=O)(=O)N2CCN(C(=O)c3ccco3)CC2)ccc(Cl)c1Cl,17%,-7%,i,13µM*,i
Cc1ccc([C@H]2N[C@]3(CCCN(Cc4ccc(Cl)cc4)C3=O)[C@H]3C(=O)N(Cc4ccccc4)C(=O)[C@@H]23)cc1,16%,.,?,-7%,i
CCC1CCCCN1C(=S)NC(=O)c1cc(Br)ccc1Cl (configuration not stated),?,10%,i,28µM*,11µM*
Cc1ccccc1NC(=O)CSc1nnc(-c2ccco2)c(-c2ccco2)n1,-1%,1%,i,7%,i
COc1ccc(C(=O)N2c3ccccc3C=CC2C#N)cc1 (configuration not stated),-4%,22%,i,18%,i
COc1ccc(-c2ccc(=O)n(Cc3c(F)cccc3Cl)n2)cc1,2%,?,i,?,i
COC(=O)[C@]12C[C@H](CC(=O)NCC3CCCCC3)C(=O)N(CCc3ccc(OC)c(OC)c3)C1=C[C@H](COCc1ccccc1)O[C@@H]2C,.,.,10µM*,.,.
O=[N+]([O-])c1ccc(N/N=C2\CC3CC=CC23)cc1 (configuration not stated),2%,-5%,i,21%,i
CC1CCN(C(=S)SCc2nc(N)nc(Nc3ccccc3)n2)CC1,11%,10%,?,?,22µM*
Cc1ccccc1CSc1nnc(-c2cccs2)n1Cc1ccco1,7%,6%,i,11%,i
Cc1ccc2nc(-c3cccc(N)c3)oc2c1,-24%,2%,i,-11%,i
COCOCCn1cc(CN2CCS(=O)(=O)N(Cc3ccc(-c4ccc(Cl)c(Cl)c4)cc3)C(C(C)C)C2=O)nn1 (configuration not stated),?,.,?,35µM*,i
O=C(OCCCOc1ccc(F)cc1)c1ccc(O)cc1O,-11%,2%,i,13µM*,i
COc1cccc(-c2cc(C(=O)N3CCN(C(=O)c4ccco4)CC3)on2)c1,15%,-3%,i,3%,i
O=C(NC1CCSc2ccccc21)c1cc([N+](=O)[O-])ccc1N1CCOCC1 (configuration not stated),-1%,-37%,i,35µM*,i
COc1cccc(C(=O)N2c3ccccc3Sc3ccccc32)c1,24%,?,i,22µM*,i
Oc1ccc(-c2nc3ccccc3s2)cc1,-17%,7%,i,35µM*,i
CC(C)(C)c1csc(Sc2ccc([N+](=O)[O-])cn2)n1,-12%,3%,i,11µM*,i
CCN(CC)c1ccc(/C=C/C2=C3C=CC=CC3NC=C2)cc1 (configuration not stated),-2%,.,.,.,.
Cc1ccc(C23CC4CC(CC(NC(=O)NN)(C4)C2)C3)cc1,4%,-14%,i,?,.
CC(C)(C)Nc1nc(Cl)nc(Nc2ccccc2)n1,1%,-1%,i,28µM*,i
COc1cccc(C(O)c2nc(/C=C/c3ccccc3)cs2)c1 (configuration not stated),?,.,i,22µM*,i
O=C(NC1CCCCC1)c1ccc(CSc2nc3cccnc3n2Cc2ccc(F)cc2)cc1,.,.,i,-4%,i
Cc1cccc(C)c1-n1nnnc1C1(C)CCC(=O)N1CC(F)(F)F (configuration not stated),1%,.,i,25%,i
C=CCNc1nc(Nc2ccc(OC)cc2)nc(OC)n1,-15%,0%,i,20µM*,i
SMILES,aSyn yeast inh,Mito fusion yeast,FUS yeast rescue,TDP43 rescue,Abeta yeast res
Cc1nn(-c2ccc(Cl)cc2)c2nc(-c3cccnc3)cc(C(F)(F)F)c12,.,.,i,18%,i
Cc1cccc(Oc2ccc(S(=O)(=O)N3CCCCC3)cc2NC(=O)C2=COCCO2)c1,-6%,16%,28µM*,-20%,i
CC(=O)C(C(c1ccccc1)c1c[nH]c2ccccc12)[N+](=O)[O-] (configuration not stated),?,11%,i,13µM*,?
Cc1nn2c(COc3ccc(NC(=O)C(C)C)cc3)nnc2c2ccccc12,-4%,-2%,i,15%,i
Cc1ccc(CSc2nnc([C@@H](N)C(C)C)o2)cc1,-1%,.,i,-5%,i
Cc1noc(Cn2c(=O)c3cc4c(cc3n(CC(=O)Nc3ccc(C(C)C)cc3)c2=O)OCO4)n1,.,.,i,5%,i
Cc1cccc(CNC(=O)c2ccc3c(c2)N(C)CCS3)c1,15%,3%,i,?,i
O=S(=O)(NCCc1csc(-c2cccnc2)n1)c1ccc(Cl)s1,-2%,22%,i,14µM*,11µM*
Cc1cccc(N(C)c2nc3ccc(C)cc3n3nnnc23)c1,.,.,i,6%,i
COc1ccc(-c2cc(C(=O)NN=Cc3cccn3C)[nH]n2)cc1,.,.,i,.,.
COc1ccc(-c2nc3ccccc3n2Cc2ccc(Cl)cc2)cc1,.,.,i,22µM*,i
COc1ccc(-c2c(-c3cc(OC)cc(OC)c3)n(C)c3ccc(Br)cc23)cc1,1%,2%,i,13%,i
COc1ccccc1C1c2c(ncn(-c3ccccc3)c2=N)Oc2ccc3ccccc3c21 (configuration not stated),.,.,i,.,.
N#Cc1c(-c2ccc([N+](=O)[O-])cc2)nc2n(c1=O)CCS2,-3%,?,i,4%,i
CCN1CCCC1CN(Cc1cc2ccc(C)c(C)c2[nH]c1=O)C(=O)Nc1ccccc1OC (configuration not stated),0%,-3%,10µM*,-23%,i
CCCNC(=O)C[C@H]1CC[C@H]2[C@@H](COc3ccc(NC(=O)Nc4ccc(C#N)cc4)cc3C(=O)N2C)O1,.,.,i,.,.
CCn1nc(C)c2c(-c3ccccc3)cc(=O)n(C(C)C(=O)NCCc3ccccc3)c21 (configuration not stated),.,.,i,?,i
COc1cnc(-c2ccccn2)nc1Sc1ccc(Cl)cc1,-6%,-8%,i,14µM*,?
Cc1cc(C)cc(NC(=O)Nc2cccs2)c1,.,.,i,13%,i
O=C(Nc1ccc2ncccc2c1)c1ccccc1,2%,1%,i,-6%,i
COC(=O)c1cnn(-c2ccc(C(=O)Nc3cc(OC)c(OC)c(OC)c3)cc2)c1N,.,.,i,0%,i
Cn1ccc2c(-c3ccc(C(C)(C)C)cc3)cc3c(c21)C1CCC3O1 (configuration not stated),15%,.,i,15%,i
Cc1oc(-c2ccccc2F)nc1CS(=O)(=O)CC(=O)NC(C)CCc1ccccc1 (configuration not stated),5%,11µM*,i,-14%,i
